Measurements reported in PubChem BioAssay AID1159580 (chemical genetic matrix, 2015).
About 2,000 (36%) of roughly 5,500 compounds were called active. Inconclusive results (about 18%) are left out. Rule as the data show it: active = normalized growth mostly below about 0.91 (no sharp cut-off); inconclusive = no clear call, values can overlap the other calls; inactive = mostly above about 0.92. This is one part of the list.

Assay: chemical genetic growth profiling, strain panel (AID 1159580);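 also: tested at 20 µM; growth read once vehicle control cultures reached saturation at 30 °C; 1 = growth at the plate median or of vehicle wells; lower values mean less growth of the strain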
Conditions: S. cerevisiae deletion strains, growth OD
[1] = locus YDR150W, strain NUM1, active compounds read low
[2] = locus YGR078C, strain PAC10, active compounds read low
[3] = locus YMR263W, strain SAP30, active compounds read low
[4] = locus YPL055C, strain LGE1, active compounds read low

Measured: normalized growth

CCN(CC)C(=O)N[C@@H]1C[C@@H]2c3cccc4[nH]cc(c34)C[C@H]2N(C)C1
inactive: locus YAL040C, strain CLN3, active compounds read low 1 | locus YCL061C, strain MRC1 (second series), active compounds read low 1.01 | [1] 1 | locus YDR363W, strain ESC2, active compounds read low 1.01 | locus YER002W, strain NOP16, active compounds read low 0.995 | [2] 1.01 | [3] 1 | locus YMR307W, strain GAS1, active compounds read low 1.01 | locus YNL128W, strain TEP1, active compounds read low 1.01 | locus YNL175C, strain NOP13, active compounds read low 0.993 | locus YNL197C, strain WHI3, active compounds read low 0.995 | locus YNL224C, strain SQS1, active compounds read low 1.02 | locus YOR083W, strain WHI5 (second series), active compounds read low 1.01 | [4] 1.01

COC(CNc1cccc(Cl)c1C#N)OC
inactive: locus YAL013W, strain DEP1, active compounds read low 0.997 | locus YBR229C, strain ROT2, active compounds read low 0.994 | locus YDL101C, strain DUN1, active compounds read low 0.983 | locus YDL134C, strain PPH21, active compounds read low 0.961 | [1] 1.01 | locus YEL061C, strain CIN8, active compounds read low 0.971 | [2] 0.989 | locus YGR229C, strain SMI1, active compounds read low 0.978 | locus YHR030C, strain SLT2, active compounds read low 0.944 | locus YHR087W, strain rtc3, active compounds read low 0.98 | locus YJL187C, strain SWE1, active compounds read low 0.981 | locus YJR043C, strain POL32, active compounds read low 0.989 | locus YJR075W, strain HOC1, active compounds read low 0.958 | locus YLR039C, strain RIC1, active compounds read low 0.983 | locus YLR058C, strain SHM2 (second series), active compounds read low 0.989 | locus YLR085C, strain ARP6, active compounds read low 0.931 | locus YLR262C, strain YPT6, active compounds read low 0.979 | locus YML094W, strain GIM5, active compounds read low 0.953 | locus YMR219W, strain ESC1, active compounds read low 0.986 | [3] 1.01 | locus YNL153C, strain GIM3, active compounds read low 0.946 | locus YNL298W, strain CLA4 (second series), active compounds read low 0.979 | locus YNL322C, strain KRE1, active compounds read low 0.98 | locus YNR030W, strain Alg12, active compounds read low 0.976 | [4] 1.03 | locus YPL241C, strain CIN2, active compounds read low 0.95 | locus YPR135W, strain CTF4, active compounds read low 0.957
